# Test results as given in PubChem BioAssay AID1650 (Southern Research Specialized Biocontainment Screening …, 2009).
# Entries with a potency or affinity are not part of this list. A number with no mark means an inactive call. No rule for the calls is given here.
# Assay: mammalian cell viability reduction – secondary assay, cytotoxicity control for West Nile virus antiviral project, dose response (AID 1650)
# Conditions: Mammalian host cell viability, cytotoxicity counter-screen; series mostly up to 20 µM; viability: at the top concentration
row,SMILES,viability
1,CCN(CC)c1nc2c(C)cccn2c(=O)c1C=C1C(=O)NC(=O)NC1=O,93.5%
2,CN(C)CCN(CC1CCCN(Cc2ccccc2F)C1)C(=O)Cc1ccc(F)c(F)c1 (centres undefined),89.5%
3,O=C(N/N=C/c1c(O)n(CCc2ccccc2)c(=O)[nH]c1=O)c1ccccc1O,95.3%
4,O=C1/C(=C\c2ccccc2)C2OCC=C3CN4CCC56c7ccccc7N1C5C2C3CC46 (centres undefined),78.2%
5,CC(C)c1oc(=O)cc2c1[C@@H](O)[C@H]1OC(=O)[C@@]3(C)CC[C@@H](O)[C@@]2(C)C13 (some centres undefined),86.6% [at 10 µM]
6,CC(C)c1oc(=O)cc2c1[C@@H](O)[C@H]1OC(=O)[C@@]3(C)C[C@@H](O)[C@@H](O)[C@@]2(C)C13 (some centres undefined),92.9% [at 10 µM]
7,O=c1c2ccccc2nc(/C=C/c2ccccc2O)n1-c1ccccc1O,75.6%
8,c1ccc2c(c1)Sc1ccccc1N2CC1CN2CCC1CC2 (centres undefined),87% [at 10 µM]
9,Cc1ccc2c(c1)[C@@H]1CN(C)CC[C@@H]1N2C(=O)Nc1cccc(C(F)(F)F)c1,81.5% [at 10 µM]
